In PubChem BioAssay (Tox21):
Records with an inconclusive call do not appear. Active and inactive are the calls of the source. Unless noted, the call rests on the fitted dose curve; in most records, active means well fitted curve in the direction sought with a large enough effect in the repeat runs; inconclusive means weak or mixed curves; inactive means no such curve, though single readings can be large; an effect the other way counts as inactive or inconclusive.

What was measured:
[1] = qHTS assay for small molecule agonists of the p53 signaling pathway (AID 651631; calls by dose curve; further: nearly all actives have a fitted effect of over 15% in size)
Method in brief: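 HCT-116 p53RE-bla reporter line, 16 h compound treatment at 37 °C, then fluorescence after 2 h with B/G FRET substrate.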

[2] = qHTS assay for small molecules that induce genotoxicity in human embryonic kidney cells expressing luciferase-tagged ATAD5 (AID 651632); further: nearly all actives have a fitted effect of over 15% in size
Method in brief: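 A rise in luciferase signal from ATAD5-tagged HEK293T cells marks genetic stress. Cells were exposed to compounds for 16 hr at 37C, 5% CO2, then luciferase was quantified after a 30 min room-temperature incubation with Amplite.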

[3] = qHTS assay for small molecule agonists of the p53 signaling pathway - cell viability (AID 651633; calls by dose curve;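 further: p53RE-bla HCT reporter cells with a stable beta-lactamase p53 reporter; series mostly up to about 83 µM; nearly all actives have a fitted effect of over 30% in size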)
Method in brief: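 p53RE-bla cells, seeded at 4,000 per well and rested 5 h at 37 C/5% CO2, received compounds in DMSO for 16 h at 37 C. CellTiter-Glo was then added, and luminescence was read after 30 min at room temperature to gauge cytotoxicity.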

[4] = qHTS assay for small molecules that induce genotoxicity in human embryonic kidney cells expressing luciferase-tagged ATAD5 - cell viability (AID 651634; calls by dose curve; further: nearly all actives have a fitted effect of over 25% in size)
Method in brief: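 Cytotoxicity counter-readout: after 15.5 hr compound treatment at 37C, live-cell protease activity in ATAD5-luciferase HEK293T cells measured by CellTiter-Fluor fluorescence, 30 min development at 37C.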

[5] = qHTS assay for small molecule disruptors of the mitochondrial membrane potential - cell viability (AID 720634; calls by dose curve;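 further: human HepG2 liver cancer cells; series mostly up to about 83 µM; nearly all actives have a fitted effect of over 20% in size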)
Method in brief: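 Cytotoxicity was quantified from ATP content by CellTiter-Glo luminescence in the same wells as the MMP dye read-out. HepG2 (2,000 cells/well) were plated overnight and exposed to compounds for 1 hr at 37 C.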

[6] = qHTS assay for small molecule disruptors of the mitochondrial membrane potential (AID 720635)
Method in brief: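 HepG2 cells (2,000/well) attached overnight at 37C, then took compound for 1 hr at 37C, 5% CO2. Mito-MPS dye was added for 30 min; fluorescence was read at 490/535 nm (monomers) and 540/590 nm (aggregates).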

[7] = molecular target: Glucocorticoid receptor (Homo sapiens) (UniProt P04150); test: qHTS assay to identify small molecule agonists of the glucocorticoid receptor (GR) signaling pathway (AID 720691; active means well fitted activation curve with a large enough effect in the signal ratio in the repeat runs, not every such curve was filed as active; the % refers to the signal ratio)
Glucocorticoid receptor (Homo sapiens), sequence (P04150 whole entry, looked up): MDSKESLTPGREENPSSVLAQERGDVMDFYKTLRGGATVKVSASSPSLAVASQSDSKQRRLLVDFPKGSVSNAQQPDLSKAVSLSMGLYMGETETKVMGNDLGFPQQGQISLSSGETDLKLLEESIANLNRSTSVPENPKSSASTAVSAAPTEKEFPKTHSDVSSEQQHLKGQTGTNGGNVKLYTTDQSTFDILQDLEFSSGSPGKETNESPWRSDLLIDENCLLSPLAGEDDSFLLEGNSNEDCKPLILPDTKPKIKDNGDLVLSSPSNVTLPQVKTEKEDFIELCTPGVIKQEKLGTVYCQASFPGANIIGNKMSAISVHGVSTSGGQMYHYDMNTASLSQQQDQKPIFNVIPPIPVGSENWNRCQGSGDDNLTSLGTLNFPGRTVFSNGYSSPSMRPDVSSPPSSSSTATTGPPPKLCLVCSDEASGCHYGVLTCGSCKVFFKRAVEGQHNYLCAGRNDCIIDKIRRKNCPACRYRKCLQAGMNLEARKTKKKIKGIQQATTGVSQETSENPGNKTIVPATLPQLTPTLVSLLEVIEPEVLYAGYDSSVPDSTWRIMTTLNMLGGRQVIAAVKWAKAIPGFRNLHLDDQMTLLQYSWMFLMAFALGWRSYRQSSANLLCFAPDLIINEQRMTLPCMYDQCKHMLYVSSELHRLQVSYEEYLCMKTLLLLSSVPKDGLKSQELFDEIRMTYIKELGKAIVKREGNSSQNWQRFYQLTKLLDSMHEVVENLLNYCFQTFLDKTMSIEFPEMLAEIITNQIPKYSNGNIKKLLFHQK
Method in brief: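 Agonist-mode qHTS in HeLa cells stably expressing a glucocorticoid-response-element beta-lactamase reporter. Fluorescence intensity read with FRET substrate (2 h, room temperature) after 18 h compound treatment at 37 C.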

[8] = molecular target: Glucocorticoid receptor (Homo sapiens) (UniProt P04150); test: qHTS assay to identify small molecule antagonists of the glucocorticoid receptor (GR) signaling pathway (AID 720692; active means well fitted inhibition curve with a large enough effect in the signal ratio in the repeat runs, not every such curve was filed as active; the % refers to the signal ratio)
Method in brief: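 Inhibition of dexamethasone-driven (5 nM final) beta-lactamase expression was measured in GRE-reporter HeLa cells over 18 h at 37C. Fluorescence was read after 2 h with the B/G FRET substrate at room temperature.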

[9] = qHTS assay to identify small molecule antagonists of the glucocorticoid receptor (GR) signaling pathway - cell viability counter screen (AID 720693); further: nearly all actives have a fitted effect of over 55% in size
[10] = qHTS assay for identifying genotoxic compounds that show differential cytotoxicity against isogenic chicken DT40 cell lines with known DNA damage response pathways - Rad54/Ku70 mutant cell line (AID 743015); further: nearly all actives have a fitted effect of over 60% in size
[11] = qHTS assay to identify small molecule antagonists of the androgen receptor (AR) signaling pathway - cell viability counter screen (AID 743033; further: nearly all actives have a fitted effect of over 45% in size)
[12] = molecular target: Androgen receptor (Homo sapiens) (UniProt P10275); test: qHTS assay to identify small molecule antagonists of the androgen receptor (AR) signaling pathway (AID 743035; active means well fitted inhibition curve with a large enough effect in the signal ratio in the repeat runs, not every such curve was filed as active; the % refers to the signal ratio)
Androgen receptor (Homo sapiens), sequence (P10275 whole entry, looked up): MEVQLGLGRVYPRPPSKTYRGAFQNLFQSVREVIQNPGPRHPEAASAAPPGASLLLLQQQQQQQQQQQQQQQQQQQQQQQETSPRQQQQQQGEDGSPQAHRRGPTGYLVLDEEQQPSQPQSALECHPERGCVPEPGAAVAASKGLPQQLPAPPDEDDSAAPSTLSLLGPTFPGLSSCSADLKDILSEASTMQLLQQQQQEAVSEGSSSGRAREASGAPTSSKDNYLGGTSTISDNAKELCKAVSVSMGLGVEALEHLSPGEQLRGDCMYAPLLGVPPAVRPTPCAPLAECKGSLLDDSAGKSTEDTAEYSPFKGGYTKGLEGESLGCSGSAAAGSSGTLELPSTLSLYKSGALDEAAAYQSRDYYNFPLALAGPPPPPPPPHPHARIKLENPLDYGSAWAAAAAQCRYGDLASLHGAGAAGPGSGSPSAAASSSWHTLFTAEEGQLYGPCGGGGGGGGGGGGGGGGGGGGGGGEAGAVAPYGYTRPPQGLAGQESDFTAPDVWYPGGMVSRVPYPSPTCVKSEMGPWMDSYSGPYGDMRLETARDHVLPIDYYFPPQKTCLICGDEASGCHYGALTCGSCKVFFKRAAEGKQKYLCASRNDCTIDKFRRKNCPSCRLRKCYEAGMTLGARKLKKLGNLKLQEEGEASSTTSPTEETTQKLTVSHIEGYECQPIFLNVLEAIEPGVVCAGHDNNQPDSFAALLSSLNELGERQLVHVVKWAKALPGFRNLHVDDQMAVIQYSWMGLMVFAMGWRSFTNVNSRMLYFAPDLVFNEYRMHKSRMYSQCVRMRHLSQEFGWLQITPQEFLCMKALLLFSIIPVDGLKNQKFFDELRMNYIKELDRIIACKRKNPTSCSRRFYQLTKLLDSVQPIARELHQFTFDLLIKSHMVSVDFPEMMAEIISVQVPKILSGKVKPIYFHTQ
Method in brief: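 Antagonist mode: AR-bla HEK293 cells co-treated with test compounds and agonist R1881 for 16 h at 37C, 5% CO2. Beta-lactamase activity read as FRET fluorescence after 2 h room-temperature substrate loading.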

[13] = molecular target: Androgen receptor (Homo sapiens) (UniProt P10275); test: qHTS assay to identify small molecule agonists of the androgen receptor (AR) signaling pathway using the MDA cell line (AID 743040; further: nearly all actives have a fitted effect of over 20% in size)
Method in brief: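 Cell-based luciferase reporter: MDA-kb2, MMTV promoter (AR + GR response elements). 16 h compound exposure at 37C; ONE-Glo, 30 min RT, luminescence.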

[14] = qHTS assay to identify small molecule antagonists of the androgen receptor (AR) signaling pathway using the MDA cell line - cell viability counter screen (AID 743041; further: nearly all actives have a fitted effect of over 45% in size)
Method in brief: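 In this qHTS counter assay, fluorescence intensity after CellTiter-Fluor addition indicated viability of MDA-kb2 AR-luc cells given compounds and R1881 for 16 h at 37C.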

[15] = molecular target: Androgen receptor (Homo sapiens) (UniProt P10275); test: qHTS assay to identify small molecule antagonists of the androgen receptor (AR) signaling pathway using the MDA cell line (AID 743042; further: nearly all actives have a fitted effect of over 55% in size)
Method in brief: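 MDA-kb2 cells (human breast carcinoma, stably carrying an MMTV-luciferase reporter responsive to AR and GR) were plated at 3,000 cells/well and preincubated 5 hr at 37C, then given compound plus R1881 agonist for 16 h. ONE-Glo luminescence was read.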

[16] = molecular target: Estrogen receptor (Homo sapiens) (UniProt P03372); test: qHTS assay to identify small molecule antagonists of the estrogen receptor alpha (ER-alpha) signaling pathway (AID 743069; active means well fitted curve in the direction sought with a large enough effect in the signal ratio in the repeat runs, not every such curve was filed as active; the % refers to the signal ratio)
Estrogen receptor (Homo sapiens), sequence (P03372 whole entry, looked up): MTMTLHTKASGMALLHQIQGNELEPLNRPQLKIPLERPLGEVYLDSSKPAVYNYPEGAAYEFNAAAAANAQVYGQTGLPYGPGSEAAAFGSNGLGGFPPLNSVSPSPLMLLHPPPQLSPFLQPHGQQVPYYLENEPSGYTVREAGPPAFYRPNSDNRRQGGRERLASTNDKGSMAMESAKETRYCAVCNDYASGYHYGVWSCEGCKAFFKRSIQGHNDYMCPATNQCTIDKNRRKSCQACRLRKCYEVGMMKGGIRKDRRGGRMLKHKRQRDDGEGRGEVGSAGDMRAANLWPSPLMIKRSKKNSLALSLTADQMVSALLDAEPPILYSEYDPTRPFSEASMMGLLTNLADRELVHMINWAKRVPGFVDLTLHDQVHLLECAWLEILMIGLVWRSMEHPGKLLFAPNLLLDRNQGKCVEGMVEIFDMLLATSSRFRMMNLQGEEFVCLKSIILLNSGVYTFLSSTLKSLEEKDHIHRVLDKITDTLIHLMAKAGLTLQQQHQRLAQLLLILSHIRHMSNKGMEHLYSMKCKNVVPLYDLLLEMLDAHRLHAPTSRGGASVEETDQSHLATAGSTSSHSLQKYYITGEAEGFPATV
Method in brief: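 A 17beta-estradiol challenge was applied right after compound transfer to ER-alpha-UAS-bla HEK293 cells previously kept in charcoal-stripped serum. Plates stood 18 hr at 37C and 5% CO2; fluorescence was read following 2 hr FRET substrate loading at room temperature.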

[17] = qHTS assay to identify small molecule antagonists of the estrogen receptor alpha (ER-alpha) signaling pathway - cell viability counter screen (AID 743074; calls by dose curve;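 further: HEK293 cells carrying ER-alpha-UAS-bla reporter stimulated with 17beta-estradiol; nearly all actives have a fitted effect of over 45% in size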)
[18] = molecular target: Estrogen receptor (Homo sapiens) (UniProt P03372); test: qHTS assay to identify small molecule agonists of the estrogen receptor alpha (ER-alpha) signaling pathway (AID 743075; calls by dose curve;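 further: HEK293 GripTite cells with ER-alpha and UAS-driven beta-lactamase reporter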)
[19] = molecular target: Estrogen receptor (Homo sapiens) (UniProt P03372); test: qHTS assay to identify small molecule agonists of the estrogen receptor alpha (ER-alpha) signaling pathway using the BG1 cell line (AID 743079); further: nearly all actives have a fitted effect of over 20% in size
[20] = qHTS assay to identify small molecule antagonists of the estrogen receptor alpha (ER-alpha) signaling pathway using the BG1 cell line (AID 743080; calls by dose curve;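 further: BG1 cells stimulated with 17beta-estradiol alongside compound; series mostly up to about 70 µM; nearly all actives have a fitted effect of over 25% in size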)
Method in brief: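 Luciferase inhibition measured with ONE-Glo after 30 min at RT in BG1Luc4E2 cells given test compounds and 17beta-estradiol for 21.5 h at 37 C; CellTiter-Fluor viability read in the same wells beforehand.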

[21] = qHTS assay to identify small molecule antagonists of the estrogen receptor alpha (ER-alpha) signaling pathway using the BG1 cell line - cell viability counter screen (AID 743081);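 further: compound given together with 17beta-estradiol as the ER stimulus; series mostly up to about 70 µM; nearly all actives have a fitted effect of over 45% in size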
[22] = molecular target: Aromatase (Homo sapiens) (UniProt P11511); test: qHTS assay to identify aromatase inhibitors (AID 743083); further: series mostly up to about 70 µM; nearly all actives have a fitted effect of over 55% in size
Aromatase (Homo sapiens), sequence (P11511 whole entry, looked up): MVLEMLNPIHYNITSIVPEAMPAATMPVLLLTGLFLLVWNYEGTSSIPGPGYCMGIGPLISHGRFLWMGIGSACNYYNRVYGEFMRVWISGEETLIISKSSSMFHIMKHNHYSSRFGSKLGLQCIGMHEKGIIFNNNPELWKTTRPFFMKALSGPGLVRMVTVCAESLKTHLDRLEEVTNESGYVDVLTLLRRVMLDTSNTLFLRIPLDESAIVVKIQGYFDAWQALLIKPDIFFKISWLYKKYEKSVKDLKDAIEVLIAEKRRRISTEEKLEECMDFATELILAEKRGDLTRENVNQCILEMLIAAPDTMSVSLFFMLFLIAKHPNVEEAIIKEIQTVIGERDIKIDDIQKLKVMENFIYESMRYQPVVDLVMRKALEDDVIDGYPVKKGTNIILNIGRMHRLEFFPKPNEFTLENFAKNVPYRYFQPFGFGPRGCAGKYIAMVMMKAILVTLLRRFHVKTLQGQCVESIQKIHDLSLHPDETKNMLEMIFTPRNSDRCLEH

[23] = qHTS assay to identify aromatase inhibitors - cell viability counter screen (AID 743084);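 further: cells stimulated with testosterone during compound exposure; nearly all actives have a fitted effect of over 55% in size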
[24] = molecular target: Aryl hydrocarbon receptor (Homo sapiens) (UniProt P35869); test: qHTS assay to identify small molecule that activate the aryl hydrocarbon receptor (AhR) signaling pathway (AID 743085);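 further: HG2L7.5c1 human HepG2 liver cells with stably integrated DRE-driven firefly reporter; series mostly up to about 70 µM; nearly all actives have a fitted effect of over 15% in size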
Aryl hydrocarbon receptor (Homo sapiens), sequence (P35869 whole entry, looked up): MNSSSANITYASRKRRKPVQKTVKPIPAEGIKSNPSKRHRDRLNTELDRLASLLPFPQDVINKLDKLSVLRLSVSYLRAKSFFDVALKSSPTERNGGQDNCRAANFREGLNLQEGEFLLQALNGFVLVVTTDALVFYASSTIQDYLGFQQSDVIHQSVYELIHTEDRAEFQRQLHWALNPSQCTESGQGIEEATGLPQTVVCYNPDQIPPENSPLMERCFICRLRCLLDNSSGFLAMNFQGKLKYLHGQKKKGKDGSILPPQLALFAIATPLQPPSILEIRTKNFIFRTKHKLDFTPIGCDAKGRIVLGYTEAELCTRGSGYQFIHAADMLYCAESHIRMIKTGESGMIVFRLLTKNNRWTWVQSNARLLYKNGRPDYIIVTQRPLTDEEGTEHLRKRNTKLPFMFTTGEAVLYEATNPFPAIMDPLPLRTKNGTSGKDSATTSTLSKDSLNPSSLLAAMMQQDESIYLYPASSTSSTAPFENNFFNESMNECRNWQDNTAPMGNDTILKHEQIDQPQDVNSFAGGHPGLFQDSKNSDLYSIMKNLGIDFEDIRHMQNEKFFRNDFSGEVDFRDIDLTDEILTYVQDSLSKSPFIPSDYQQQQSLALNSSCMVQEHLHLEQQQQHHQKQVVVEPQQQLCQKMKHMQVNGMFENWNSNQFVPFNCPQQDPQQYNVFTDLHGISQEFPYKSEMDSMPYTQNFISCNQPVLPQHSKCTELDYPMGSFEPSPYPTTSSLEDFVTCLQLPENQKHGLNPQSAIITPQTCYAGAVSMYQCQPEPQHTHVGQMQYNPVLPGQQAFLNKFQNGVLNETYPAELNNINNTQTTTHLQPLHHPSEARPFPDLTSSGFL
Method in brief: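 Steps: seed HepG2-AhR-luc cells; allow 5 h at 37C; pin-transfer test compound or vehicle; incubate 24 h at 37C; add viability dye (30 min, 37C) and read fluorescence; add luciferase substrate (30 min, RT) and read luminescence.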

[25] = qHTS assay to identify small molecule that activate the aryl hydrocarbon receptor (AhR) signaling pathway - cell viability counter screen (AID 743086)
Method in brief: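 HepG2-AhR-luc (HG2L7.5c1) cells, 4000/well, were preincubated 5 h at 37C, exposed to compound in qHTS format for 24 hr at 37C, then given CellTiter-Fluor for 30 min; viability was read as fluorescence in the reporter wells.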

[26] = molecular target: Peroxisome proliferator-activated receptor gamma (Homo sapiens) (UniProt P37231); test: qHTS assay to identify small molecule agonists of the peroxisome proliferator-activated receptor gamma (PPARg) signaling pathway (AID 743094; active means well fitted activation curve with a large enough effect in the signal ratio in the repeat runs, not every such curve was filed as active; the % refers to the signal ratio)
Peroxisome proliferator-activated receptor gamma (Homo sapiens), sequence (P37231 whole entry, looked up): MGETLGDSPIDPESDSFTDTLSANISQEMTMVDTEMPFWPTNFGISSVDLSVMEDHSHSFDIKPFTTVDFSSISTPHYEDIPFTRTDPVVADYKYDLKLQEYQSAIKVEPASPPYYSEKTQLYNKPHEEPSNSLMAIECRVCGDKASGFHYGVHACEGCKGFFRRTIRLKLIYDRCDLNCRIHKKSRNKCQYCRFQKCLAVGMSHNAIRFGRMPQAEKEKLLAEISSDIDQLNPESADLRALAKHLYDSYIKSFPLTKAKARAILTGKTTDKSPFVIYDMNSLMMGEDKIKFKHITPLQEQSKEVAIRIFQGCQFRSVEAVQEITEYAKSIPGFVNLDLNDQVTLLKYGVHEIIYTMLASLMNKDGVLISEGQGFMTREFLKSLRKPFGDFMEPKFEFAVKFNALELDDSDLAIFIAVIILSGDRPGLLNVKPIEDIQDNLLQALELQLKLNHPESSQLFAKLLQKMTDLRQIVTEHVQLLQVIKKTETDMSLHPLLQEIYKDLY
Method in brief: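 Agonist activity was taken from a beta-lactamase reporter (FRET substrate, 1 h at room temperature) in HEK293H cells carrying a PPARg UAS-bla construct. Compounds in DMSO were incubated 17 h at 37C after a 5 h cell pre-incubation.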

[27] = molecular target: Acetylcholinesterase (Homo sapiens) (UniProt P22303); test: Acetylcholinesterase (AChE) small molecule antagonists: fluorescence cell-based qHTS assay (AID 1347398; calls by dose curve; further: nearly all actives have a fitted effect of over 50% in size); conditions: Potency: AChE activity; outcome: AChE activity
Acetylcholinesterase (Homo sapiens), sequence (P22303 whole entry, looked up): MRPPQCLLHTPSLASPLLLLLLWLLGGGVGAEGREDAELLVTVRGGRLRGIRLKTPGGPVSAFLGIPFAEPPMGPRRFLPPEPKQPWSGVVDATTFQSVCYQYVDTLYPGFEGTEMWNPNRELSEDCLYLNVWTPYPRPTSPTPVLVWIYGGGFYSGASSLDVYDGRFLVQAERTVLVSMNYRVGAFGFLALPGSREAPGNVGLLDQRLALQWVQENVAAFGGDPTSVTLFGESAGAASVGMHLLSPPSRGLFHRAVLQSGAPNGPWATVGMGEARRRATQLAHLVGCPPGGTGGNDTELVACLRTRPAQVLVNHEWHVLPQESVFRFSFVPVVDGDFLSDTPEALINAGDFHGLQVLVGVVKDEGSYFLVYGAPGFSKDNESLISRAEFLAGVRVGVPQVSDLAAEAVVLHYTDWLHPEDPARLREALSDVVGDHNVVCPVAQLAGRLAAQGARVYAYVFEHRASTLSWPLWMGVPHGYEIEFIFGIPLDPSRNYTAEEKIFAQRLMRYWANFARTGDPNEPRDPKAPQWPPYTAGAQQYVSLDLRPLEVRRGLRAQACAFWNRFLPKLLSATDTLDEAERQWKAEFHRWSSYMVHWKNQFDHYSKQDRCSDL
Method in brief: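 Using neuroblastoma SH-SY5Y cells as the enzyme source, test chemicals are preincubated 30 min at 37 C; AChE-driven acetylthiocholine cleavage is then quantified by thiocholine-dependent Thiolite Green fluorescence after 40 min at room temperature.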

[28] = molecular target: Acetylcholinesterase (Homo sapiens) (UniProt P22303); test: Acetylcholinesterase (AChE) small molecule antagonists: enzyme-based qHTS assay with human liver microsomes (AID 1347399; calls by dose curve; further: nearly all actives have a fitted effect of over 60% in size); conditions: Potency: qHTS inhibition; outcome: qHTS inhibition
Method in brief: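 Recombinant human AChE (50 mU/mL in the enzyme mix) and human liver microsomes (0.25 mg/mL final) were preincubated with compound and NADPH (0.25 mg/mL final) for 30 min at 37 C. Acetylthiocholine/DTNB was then added; thiocholine was read colorimetrically after 10 min at room temperature.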

Measured: Potency

CNC(C)[C@@H]1CC[C@@H](N)[C@@H](O[C@H]2[C@H](O)[C@@H](O[C@H]3OC[C@](C)(O)[C@H](NC)[C@H]3O)[C@H](N)C[C@@H]2N)O1 (stereo partly drawn)
inactive: [1] | [2] | [3] | [4] | [5] | [6] | [7] | [8] | [9] | [10] | [11] | [12] | [13] | [14] | [15] | [16] | [17] | [18] | [19] | [20] | [21] | [22] | [23] | [24] | [25] | [26]

CC(C(=O)O)c1ccc(C(=O)c2ccccc2)s1 (stereo not drawn)
inactive: [27] | [28]
